Source: PubChem BioAssay (NCI)
This is part of a sample that, as a whole, favours compounds with a hit. Of some 79,000 tested, about 15% had one in any assay. A number with no mark means an inactive call. Activity calls are given as the source filed them. No stated cut-off is given here; in the data, active means growth inhibition above about 70%; inactive means the rest.

What was measured:
[1] = NCI Yeast Anticancer Drug Screen. Data for the rad52 strain (AID 147);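 further: 0% = growth of vehicle-treated control cultures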; settings: S. cerevisiae rad52 mutant growth inhibition, stronger effect = higher value
Outline: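 Measured: yeast growth inhibition. System: strain with a defined DNA damage repair alteration. Reference: vehicle-treated control cultures.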

[2] = NCI Yeast Anticancer Drug Screen. Data for the wt1 strain (AID 149);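 further: 0% = growth of vehicle-treated wt1 cultures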; settings: S. cerevisiae wt1 strain (SPY 50644) growth inhibition, stronger effect = higher value
Outline: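 Measured: growth of wt1 yeast under compound versus vehicle treatment, reported as inhibition.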

[3] = NCI Yeast Anticancer Drug Screen. Data for the mgt1 strain (AID 153); settings: S. cerevisiae mgt1 mutant growth inhibition, stronger effect = higher value
Outline: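 After exposure of the mgt1 yeast mutant to compound, growth was measured and reported as inhibition compared with vehicle controls.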

[4] = NCI Yeast Anticancer Drug Screen. Data for the rad50 strain (AID 155);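 further: 0% = growth of vehicle-only cultures of the same strain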; settings: S. cerevisiae rad50 strain growth inhibition, stronger effect = higher value
Outline: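 Growth of the mutant yeast was measured after compound exposure and referenced to vehicle-treated cultures.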

[5] = NCI Yeast Anticancer Drug Screen. Data for the mec2-1 strain (AID 157); settings: S. cerevisiae mec2-1 strain, stronger effect = higher value
Outline: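 Test agents were screened against the mec2-1 yeast strain, with defined DNA repair or cell cycle alteration. Growth was scored as inhibition against vehicle-only controls.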

[6] = NCI Yeast Anticancer Drug Screen. Data for the rad14 strain (AID 159);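 further: 0% = growth of vehicle-treated control cultures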; settings: S. cerevisiae rad14 strain growth inhibition, stronger effect = higher value
Outline: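 Here, inhibition of yeast growth was measured after compound exposure, using a strain with a genetic defect in DNA damage repair and vehicle-treated cultures as the reference.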

[7] = NCI Yeast Anticancer Drug Screen. Data for the sgs1 mgt1 strain (AID 161);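 further: 0% = growth of cultures given vehicle only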; settings: S. cerevisiae sgs1 mgt1 strain, stronger effect = higher value
Outline: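 Mutant yeast exposed to compound; growth scored against vehicle-only wells.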

[8] = NCI Yeast Anticancer Drug Screen. Data for the CLN2oe strain (AID 163);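 further: 0% = growth of vehicle-only control cultures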; settings: S. cerevisiae CLN2oe strain, stronger effect = higher value
Outline: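 Here, growth inhibition in a cell-cycle-altered yeast strain after compound exposure was quantified against vehicle control growth.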

[9] = NCI Yeast Anticancer Drug Screen. Data for the cln2 rad14 strain (AID 165);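 further: 0% = growth equal to vehicle treated cultures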; settings: S. cerevisiae cln2 rad14 strain, stronger effect = higher value
Outline: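 Growth of compound-exposed yeast (cln2 rad14 genotype) measured and expressed as inhibition relative to vehicle.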

[10] = NCI Yeast Anticancer Drug Screen. Data for the bub3 strain (AID 167); settings: S. cerevisiae bub3 mutant strain, stronger effect = higher value
Outline: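 Whole-cell yeast assay. The mutant strain was incubated with compounds, and growth inhibition was determined by comparison with vehicle-treated cells.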

[11] = NCI Yeast Anticancer Drug Screen. Data for the wt2 strain (AID 169);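 further: 0% = growth of vehicle-treated yeast cultures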; settings: S. cerevisiae wt2 strain growth inhibition, stronger effect = higher value
Outline: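 Genetically defined yeast strains from a DNA-repair/cell-cycle panel were used. Compound-exposed yeast growth was measured, and the inhibition was calculated relative to vehicle treatment.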

[12] = NCI Yeast Anticancer Drug Screen. Data for the mlh1 strain (AID 171);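 further: 0% = growth of vehicle-treated control cultures of the same strain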; settings: S. cerevisiae mlh1 strain growth inhibition, stronger effect = higher value
Outline: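 Here the genetically defined yeast mutant is grown with each compound, and the extent to which its growth falls below that of vehicle-exposed cells is reported.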

[13] = NCI Yeast Anticancer Drug Screen. Data for the sgs1 strain (AID 173);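 further: 0% = growth of vehicle-only control cultures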; settings: S. cerevisiae sgs1 mutant, stronger effect = higher value
Outline: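 Relative growth inhibition, referenced to vehicle, was determined in a yeast strain with a defined alteration affecting DNA damage repair or cell cycle control after compound exposure.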

[14] = NCI Yeast Anticancer Drug Screen. Data for the mlh1 rad18 strain (AID 175); settings: S. cerevisiae mlh1 rad18 strain growth inhibition, stronger effect = higher value
Outline: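 In this whole-cell yeast screen, a strain with altered DNA damage repair is challenged with compound, and its growth is measured against matched vehicle-treated controls.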

[15] = NCI Yeast Anticancer Drug Screen. Data for the rad18 strain (AID 177); settings: S. cerevisiae rad18 mutant growth inhibition, stronger effect = higher value
Outline: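 Screen uses a yeast strain with a defined lesion in DNA damage repair; compound effect is read as loss of growth compared to untreated vehicle cultures.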

[16] = NCI Yeast Anticancer Drug Screen. Data for the rad50EPP+ strain (AID 151);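 further: 0% = growth of vehicle-treated control cultures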; settings: S. cerevisiae rad50 mutant strain, stronger effect = higher value
Outline: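 One strain with a rad50 alteration (rad50EPP+) was compound-treated, its growth then compared to that of vehicle controls.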

[17] = at 5.0 µM (retest, dose inferred, filed as 0.5)
[18] = at 50.0 µM (retest, dose inferred, filed as 5.0)

SMILES: CC1C(NNc2ccccc2)Oc2cc3c(cc2C1c1ccccc1O)OCO3 (stereo unspecified)
- growth inhibition ([1]; at 1.2 µM): 67%
- growth inhibition ([1]; at 3.7 µM): 99% (active)
- growth inhibition ([1]; at 11.0 µM): 99% (active)
- growth inhibition ([1]; at 33.0 µM): 94% (active)
- growth inhibition ([1]; at 100.0 µM): 94% (active)
- growth inhibition ([2]; at 1.2 µM): 72% (active)
- growth inhibition ([2]; at 3.7 µM): 98% (active)
- growth inhibition ([2]; at 11.0 µM): 99% (active)
- growth inhibition ([2]; at 33.0 µM): 96% (active)
- growth inhibition ([2]; at 100.0 µM): 95% (active)
- growth inhibition ([3]; at 1.2 µM): -4%
- growth inhibition ([3]; at 3.7 µM): 63%
- growth inhibition ([3]; at 11.0 µM): 99% (active)
- growth inhibition ([3]; at 33.0 µM): 93% (active)
- growth inhibition ([3]; at 100.0 µM): 94% (active)
- growth inhibition ([4]; at 1.2 µM): 12%
- growth inhibition ([4]; at 3.7 µM): 95% (active)
- growth inhibition [4, 17]: 17%
- growth inhibition ([4]; at 11.0 µM): 98% (active)
- growth inhibition ([4]; at 33.0 µM): 93% (active)
- growth inhibition [4, 18]: 98% (active)
- growth inhibition ([4]; at 50.0 µM): 86.9% (active)
- growth inhibition ([4]; at 100.0 µM): 92% (active)
- growth inhibition ([5]; at 1.2 µM): 7%
- growth inhibition ([5]; at 3.7 µM): 80% (active)
- growth inhibition [5, 17]: 34%
- growth inhibition ([5]; at 11.0 µM): 98% (active)
- growth inhibition ([5]; at 33.0 µM): 94% (active)
- growth inhibition [5, 18]: 97% (active)
- growth inhibition ([5]; at 50.0 µM): 88.2% (active)
- growth inhibition ([5]; at 100.0 µM): 94% (active)
- growth inhibition ([6]; at 1.2 µM): -4%
- growth inhibition ([6]; at 3.7 µM): 54%
- growth inhibition ([6]; at 11.0 µM): 99% (active)
- growth inhibition ([6]; at 33.0 µM): 93% (active)
- growth inhibition ([6]; at 100.0 µM): 93% (active)
- growth inhibition [7, 17]: -26%
- growth inhibition [7, 18]: 97% (active)
- growth inhibition ([7]; at 50.0 µM): 89.6% (active)
- growth inhibition ([8]; at 1.2 µM): -1%
- growth inhibition ([8]; at 3.7 µM): 98% (active)
- growth inhibition ([8]; at 11.0 µM): 96% (active)
- growth inhibition ([8]; at 33.0 µM): 90% (active)
- growth inhibition ([8]; at 100.0 µM): 88% (active)
- growth inhibition [9, 17]: 47%
- growth inhibition [9, 18]: 97% (active)
- growth inhibition ([9]; at 50.0 µM): 90.8% (active)
- growth inhibition ([10]; at 1.2 µM): -11%
- growth inhibition ([10]; at 3.7 µM): 68%
- growth inhibition [10, 17]: 67%
- growth inhibition ([10]; at 11.0 µM): 98% (active)
- growth inhibition ([10]; at 33.0 µM): 93% (active)
- growth inhibition [10, 18]: 98% (active)
- growth inhibition ([10]; at 50.0 µM): 91.5% (active)
- growth inhibition ([10]; at 100.0 µM): 94% (active)
- growth inhibition ([11]; at 1.2 µM): 51%
- growth inhibition ([11]; at 3.7 µM): 98% (active)
- growth inhibition ([11]; at 11.0 µM): 99% (active)
- growth inhibition ([11]; at 33.0 µM): 96% (active)
- growth inhibition ([11]; at 100.0 µM): 94% (active)
- growth inhibition ([12]; at 1.2 µM): -6%
- growth inhibition ([12]; at 3.7 µM): 61%
- growth inhibition ([12]; at 11.0 µM): 98% (active)
- growth inhibition ([12]; at 33.0 µM): 94% (active)
- growth inhibition ([12]; at 100.0 µM): 93% (active)
- growth inhibition ([13]; at 1.2 µM): 94% (active)
- growth inhibition ([13]; at 3.7 µM): 99% (active)
- growth inhibition ([13]; at 11.0 µM): 99% (active)
- growth inhibition ([13]; at 33.0 µM): 95% (active)
- growth inhibition ([13]; at 100.0 µM): 95% (active)
- growth inhibition [14, 17]: 83% (active)
- growth inhibition [14, 18]: 98% (active)
- growth inhibition ([14]; at 50.0 µM): 91.9% (active)
- growth inhibition ([15]; at 1.2 µM): 12%
- growth inhibition ([15]; at 3.7 µM): 94% (active)
- growth inhibition ([15]; at 11.0 µM): 98% (active)
- growth inhibition ([15]; at 33.0 µM): 91% (active)
- growth inhibition ([15]; at 100.0 µM): 92% (active)

SMILES: CN1Cc2ccccc2/C=C\c2ccccc21
- growth inhibition ([1]; at 1.2 µM): -3%
- growth inhibition ([1]; at 3.7 µM): -4%
- growth inhibition ([1]; at 11.0 µM): -1%
- growth inhibition ([1]; at 33.0 µM): 25%
- growth inhibition ([1]; at 100.0 µM): 39%
- growth inhibition ([2]; at 1.2 µM): -3%
- growth inhibition ([2]; at 3.7 µM): -2%
- growth inhibition ([2]; at 11.0 µM): -3%
- growth inhibition ([2]; at 33.0 µM): -4%
- growth inhibition ([2]; at 100.0 µM): 7%
- growth inhibition ([16]; at 1.2 µM): 0%
- growth inhibition ([16]; at 3.7 µM): 9%
- growth inhibition ([16]; at 11.0 µM): 23%
- growth inhibition ([16]; at 33.0 µM): 36%
- growth inhibition ([16]; at 100.0 µM): 71% (active)
- growth inhibition ([4]; at 1.2 µM): -6%
- growth inhibition ([4]; at 3.7 µM): -10%
- growth inhibition [4, 17]: -123%
- growth inhibition ([4]; at 11.0 µM): -1%
- growth inhibition ([4]; at 33.0 µM): 49%
- growth inhibition [4, 18]: 92% (active)
- growth inhibition ([4]; at 50.0 µM): 24.8%
- growth inhibition ([4]; at 100.0 µM): 64%
- growth inhibition ([5]; at 1.2 µM): 1%
- growth inhibition ([5]; at 3.7 µM): 2%
- growth inhibition [5, 17]: -47%
- growth inhibition ([5]; at 11.0 µM): 1%
- growth inhibition ([5]; at 33.0 µM): 1%
- growth inhibition [5, 18]: 67%
- growth inhibition ([5]; at 50.0 µM): 34.3%
- growth inhibition ([5]; at 100.0 µM): -3%
- growth inhibition ([6]; at 1.2 µM): -3%
- growth inhibition ([6]; at 3.7 µM): -2%
- growth inhibition ([6]; at 11.0 µM): 1%
- growth inhibition ([6]; at 33.0 µM): 14%
- growth inhibition ([6]; at 100.0 µM): 43%
- growth inhibition [7, 17]: -57%
- growth inhibition [7, 18]: 90% (active)
- growth inhibition ([7]; at 50.0 µM): -5.4%
- growth inhibition ([8]; at 1.2 µM): 0%
- growth inhibition ([8]; at 3.7 µM): 2%
- growth inhibition ([8]; at 11.0 µM): 3%
- growth inhibition ([8]; at 33.0 µM): 2%
- growth inhibition ([8]; at 100.0 µM): 3%
- growth inhibition [9, 17]: -57%
- growth inhibition [9, 18]: 18%
- growth inhibition ([9]; at 50.0 µM): -30.4%
- growth inhibition ([10]; at 1.2 µM): -2%
- growth inhibition ([10]; at 3.7 µM): -1%
- growth inhibition [10, 17]: -66%
- growth inhibition ([10]; at 11.0 µM): 1%
- growth inhibition ([10]; at 33.0 µM): 12%
- growth inhibition [10, 18]: 87% (active)
- growth inhibition ([10]; at 50.0 µM): -15.8%
- growth inhibition ([10]; at 100.0 µM): 35%
- growth inhibition ([11]; at 1.2 µM): 0%
- growth inhibition ([11]; at 3.7 µM): 1%
- growth inhibition ([11]; at 11.0 µM): 0%
- growth inhibition ([11]; at 33.0 µM): -4%
- growth inhibition ([11]; at 100.0 µM): 25%
- growth inhibition ([12]; at 1.2 µM): 9%
- growth inhibition ([12]; at 3.7 µM): 1%
- growth inhibition ([12]; at 11.0 µM): -1%
- growth inhibition ([12]; at 33.0 µM): -3%
- growth inhibition ([12]; at 100.0 µM): 33%
- growth inhibition ([13]; at 1.2 µM): 2%
- growth inhibition ([13]; at 3.7 µM): 3%
- growth inhibition ([13]; at 11.0 µM): 2%
- growth inhibition ([13]; at 33.0 µM): 23%
- growth inhibition ([13]; at 100.0 µM): 58%
- growth inhibition [14, 17]: -109%
- growth inhibition [14, 18]: 89% (active)
- growth inhibition ([14]; at 50.0 µM): 22.6%
- growth inhibition ([15]; at 1.2 µM): 0%
- growth inhibition ([15]; at 3.7 µM): 2%
- growth inhibition ([15]; at 11.0 µM): 15%
- growth inhibition ([15]; at 33.0 µM): 47%
- growth inhibition ([15]; at 100.0 µM): 78% (active)
